Source: PubChem (National Center for Advancing Translational Sciences (NCATS))
Pf Dd2 growth = inhibitors of Plasmodium falciparum Dd2 growth. P. falciparum Dd2 growth, SYBR Green, 72 h. AID 1347417. Potency, µM (doses to about 28.9 µM), usual class: inhibitors. 120,000 compounds, 4.3% hits; active means well fitted inhibition curve with a large enough effect; further: nearly all actives have a fitted effect of over 65% in size
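Infected erythrocytes (Dd2, 0.3% parasitemia, 2.5% hematocrit final) are added to compound in RPMI-1640/Albumax II medium, grown 72 h at 37C in low oxygen, then lysed with saponin/Triton-X containing SYBR Green and read by fluorescence.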
Each line names hits and unclear results; the compound was inactive in the other large screens. Many of the other results were omitted from the sample, so hits are more common in it than they were.

CC(=O)N1CCc2c(sc3c2c(=O)n(-c2ccccc2)c(=O)n3CC(=O)Nc2ccccc2)C1	none
Cc1ncsc1CN1CCCCCCNC(=O)CC1c1ccccc1 (stereo not drawn)	none
O=C1CCN(S(=O)(=O)c2ccccc2)CCCN(C(=O)CCc2ccccc2)CCN1	none
CCOc1cc(C(=O)N2CCC[C@H]2c2nc(-c3ccc(C)cc3)no2)cc(OCC)c1OCC	none
O=C(N[C@H](c1ccccn1)C1CC(O)C1)c1cc(=O)n(-c2ccccc2)[nH]1 (stereo partly drawn)	Pf Dd2 growth 1.4µM
CCOC(=O)c1c(C)oc2nc(C)nc(NCc3ccccc3OC)c12	Pf Dd2 growth 8.9µM
COc1ccc(-c2nc(C)nc3c2CCN(CCC(C)C)CC3)cc1	none
Cc1cc(Cl)ccc1NC1CN(C(=O)OC(C)(C)C)C1	none
CCc1cc(=O)n(CC(=O)Nc2ccc3c(c2)OCO3)c(-c2cccc(F)c2)n1	none
COc1ccc(-n2ncc(C(=O)NCCN3CCOCC3)c2C2CCN(C(=O)OC(C)(C)C)CC2)cc1	none
COc1ccc(-c2c(C)nn3c(C(F)(F)F)cc(-c4ccc(Br)cc4)nc23)cc1	none
COc1ccc2c(CNCc3ccc(C)o3)c(C(=O)O)n(Cc3ccccc3)c2c1	none
CC(C)CN(CCCNC(=O)CN1C(=O)COc2ccc(S(=O)(=O)N3CCCCCC3)cc21)CC(C)C	Pf Dd2 growth 11µM
COc1cc2c(cc1CN1CCC3(CCCNC3)C1)OCCCO2 (stereo not drawn)	none
Cc1ccc(NC(=O)N2CCc3c([nH]c4ccccc34)C2c2ccccc2F)c(Cl)c1 (stereo not drawn)	Pf Dd2 growth 10µM
COc1cccc(C(=O)NCCc2nc(C3CC3)nn2Cc2ccccc2)c1	none
CCn1c(=O)cc(SCC(=O)NCc2ccc(Cl)cc2)c2ccccc21	none
Cc1cnn(-c2cc(N3CCC(n4cc(C5CCCC5)nn4)CC3)ncn2)c1	none
COc1ccccc1NC(=O)CSc1oc(-c2cccs2)nc1S(=O)(=O)c1ccc(C)cc1	none
Cc1ccc(-c2cc3c(=O)n(CCNC(=O)c4ccccc4F)ccn3n2)cc1C	none
CNC(=O)c1cc(-c2cccnc2)cc2c1OCCN2Cc1cccnc1	none
CCC(NCc1cn(CCC(N)=O)c2ccccc12)c1cccs1 (stereo not drawn)	none
COc1cccc(C(=O)c2sc(Nc3ccc(C)cc3C)c(S(=O)(=O)c3ccccc3)c2N)c1	Pf Dd2 growth 10µM
COCCCN1C(=O)CC[C@H]2CN(C(=O)Cn3cccnc3=O)CC[C@H]21	none
CCOc1ccc(CC(=O)N2CCC(Cc3nc(-c4ccc(OC)cc4)no3)CC2)cc1	Pf Dd2 growth 8.9µM
Cc1ccc(CN2CCSc3ccc(C(=O)N4CCN(c5cc(C)ccc5C)CC4)cc32)cc1	Pf Dd2 growth 11µM
CN1C(=O)CC[C@]2(C(=O)N3CCN(c4ccccc4)CC3)CCCC[C@@H]12	none
Cc1cc(C(=O)NC2CCc3nnc(C4CC4)n3CC2)c(C)n1Cc1ccco1 (stereo not drawn)	none
O=C(c1ccc2c(c1)N(Cc1ccccc1F)C(=O)c1ccccc1S2(=O)=O)N1CCCCCC1	none
CC(C)N1CCN(C(=O)c2cc3c(n2C)CCN(Cc2ccc(F)cc2)C3)CC1	none
CCOc1ccc2nc(N3CCC(C(=O)Nc4ccccc4CC)CC3)sc2c1	none
Cc1cccc(N2C(=O)CSC23CCN(C(=O)C2CC2)CC3)c1	none
CCCCc1ncc(CN2CCCC(C(=O)Nc3ccccc3-c3ccc(OC)cc3)C2)[nH]1 (stereo not drawn)	Pf Dd2 growth 8.9µM
CC1=C[C@@H](CN2CCN(c3cnccn3)CC2)[C@H](C(C)C)C[C@H]1Cc1nnc(-c2ccc([N+](=O)[O-])cc2)o1	none
O=C(NCc1ccccn1)C1CCN(C(=O)c2ncn3c2COC(c2ccc(F)cc2)C3)CC1 (stereo not drawn)	none
COc1ccc(Br)c(C(=O)N[C@@H]2C=C(C(=O)N[C@H](C)C(N)=O)C[C@@H](O)[C@@H]2O)c1	none
Cc1ccccc1CCNC(=O)c1ccc2c(c1)nc1n2CCC(C)C1 (stereo not drawn)	none
CCOc1ccc(C(=O)Nc2ccc3c(c2)CCCN3S(=O)(=O)c2ccc(C)cc2)cc1	none
COc1cccc(CNC(=O)c2cccc3c2CCN3C(=O)c2ccc(F)cc2)c1	none
COc1ccc(CCC(=O)N(C)C2CCc3nnc(C)n3CC2)cc1OC (stereo not drawn)	none
Cc1cnc(CCNC(=O)c2n[nH]c(=O)c3ccccc23)n1C1CCC1	none
FC(F)(F)c1ccc(-c2noc([C@@H]3Cc4nc[nH]c4CN3Cc3cc4ccccc4o3)n2)cc1	Pf Dd2 growth 8.9µM
C=CCCC(CN1CCCC1)Oc1ccc(C(=O)N2CCOCC2)cn1 (stereo not drawn)	Pf Dd2 growth 6.3µM
O=C(NCCOc1ccccc1)[C@@H]1C[C@H](c2ccc(F)cc2)N([S+](=O)([O-])C2CC2)C1	none
COc1ccc2c(CNCc3cccs3)c(C(=O)O)n(Cc3ccc(F)cc3)c2c1	none
COc1ccc(-c2noc(N3CCC(C(=O)Nc4ccc(OC)c(OC)c4)CC3)n2)cc1	none
O=C(C1CCCC1)N1Cc2ccccc2NC(=O)C12CCNC2 (stereo not drawn)	none
Cc1cccc(NC(=O)N2CCC(Oc3ncccc3C(=O)N3CCOCC3)C2)c1C (stereo not drawn)	none
CCCCOc1ccc(C(=O)N2CCC[C@H]2c2nc(-c3ccc(OC)cc3)no2)cc1	Pf Dd2 growth 11µM
COC1C(=O)N(CC2CC2)C12CCN(C(=O)C1CCOCC1)CC2 (stereo not drawn)	none
Cc1ccc(CN2C(=O)[C@@H]3C[C@@H](O)CN3C3(CN(Cc4ccccc4Cl)C3)C2=O)o1	none
C=CCCC(CN1CCOCC1)Oc1ccc(Cn2ccnc2)cn1 (stereo not drawn)	none
COc1cccc(/C=C/c2nc3ccccc3c(=O)n2-c2ccc(C)c(C)c2)c1OC	none
CCC(=O)N1CCc2cc(Br)cc(S(=O)(=O)CCC(=O)NCc3ccc(C)cc3)c21	none
Cc1ccc2nc(N(Cc3cccnc3)C(=O)c3ccco3)sc2c1	Pf Dd2 growth 10µM
Cc1ncc2c(c1CNC(=O)c1ccc3c(c1)OCO3)CCN(C(=O)c1coc3c1C(=O)CCC3)C2	none
CC1=C[C@@H](CN)[C@H](C(C)C)C[C@H]1Cc1nc2ccccc2[nH]1	none
CC(=O)N1CCc2c(sc3c2c(=O)n(-c2ccccc2)c(=O)n3CC(=O)Nc2cc(C)cc(C)c2)C1	none
CCOc1ccccc1N(C)C(=O)Cn1cnc2onc(-c3ccc(F)cc3)c2c1=O	none
CC(C)NC(=O)c1ccccc1OCC1CCCN(Cc2ccccn2)C1 (stereo not drawn)	none
COc1ccc(CCNC(=O)c2ccc3c(Cl)c4c(nc3c2)CCCC4)c(OC)c1	none
COCCn1cc(CN2CCc3ccccc3C2)ccc1=O	none
CCc1ccc(NC(=O)COC(=O)CCCC2=NS(=O)(=O)c3ccccc3N2)cc1	none
CC(C)(C)OC(=O)N1CCC(c2c(C(=O)NCc3ccccc3)cnn2-c2ccccc2)CC1	none
O=c1c2sc3ccccc3c2n(Cc2cccc(C(F)(F)F)c2)c(=O)n1Cc1ccc(F)cc1	Pf Dd2 growth 11µM
